A selection: hits, their analogues and other compounds. The true share with any hit is near 13%.
Pf growth 48h: inhibits P. falciparum growth in the first generation, 48 h | AID 504832 | Potency, µM (series often up to 28.7 µM), hits mostly inhibitors | 5.9% of 310,000 active | P. falciparum luciferase growth in erythrocytes, 48 h
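Erythrocytes infected with P. falciparum carrying an integrated firefly luciferase reporter (2% hematocrit, 0.1% parasitemia final) were exposed to compounds in RPMI 1640 with 0.5% Albumax at 37 C, 5% CO2. Growth inhibition was scored as reduced luminescence.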
Pf growth 96h: P. falciparum growth inhibition at 96 hours | 6.9% of 320,000 active | Potency, µM (highest dose often 28.7 µM), actives largely listed as inhibitors | P. falciparum luciferase reporter growth, 96 h | AID 504834
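P. falciparum expressing integrated firefly luciferase grown in erythrocytes (2% hematocrit, 0.05% parasitemia final) with compounds for 96 hours at 37 C, 5% CO2. Growth inhibition read as loss of luminescence after adding luciferase detection reagent.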
HCMV antiviral: blocks human cytomegalovirus replication; 4.5% of 410,000 active; activity change, negative = inhibition, % at 57.5 µM; HFF cells, HCMV-luciferase reporter, 72 h; stronger effect = lower value; in the data active means activity change below about -60%; inconclusive means no clear call, values can overlap the other calls; inactive means above about -39%
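Inhibition of viral replication was scored as loss of reporter luminescence in HFFs infected with HCMV-luciferase (MOI 1 PFU/cell) for 72 h; compounds tested at 2 doses, normalized to buffer and Salinomycin controls.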
HCV inhibitor: HCV inhibition; 3.4% of 340,000 active; Huh7.5.1 HCVcc-Cre infection, luciferase reporter, 44 h; Potency, µM (series often up to 41.8 µM), usual class: inhibitors
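HCVcc-Cre virus at an moi near 0.5 was added right after compound to cells cultured 4 h from seeding (1,000 cells/well). Luciferase activity was determined 44 h later, 15 min after substrate addition at RT.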
Hits are given with their value; – = inactive; ? = inconclusive; · = no result shown; ! = not confirmed by another sample; [ ] = dose if it differs, or a comment. Unless noted, the call rests on the fitted dose curve; in most records, active means well fitted inhibition curve with a large enough effect; inconclusive means small, poorly fitted or top-dose-only effect, or another doubt; inactive means no such curve, though single readings can be large or run the other way.

SMILES	Pf growth 48h	Pf growth 96h	HCMV antiviral	HCV inhibitor
CC(=O)N1CCCc2cc(S(=O)(=O)N3CCCC(C(=O)N4CCN(c5cc(C)ccc5C)CC4)C3)ccc21 (centres undefined)	?	–	-78!	10µM
CCCCOCC1CN(CCCC)S(=O)(=O)c2c(cccc2N(C)S(=O)(=O)c2ccc(C)cc2)O1 (centres undefined)	·	·	–	·
S=C(Nc1cccc(Cl)c1)NC1CC2CCCC(C1)N2C1CCCC1 (centres undefined)	3.3µM	?	?	?
CCCCn1c2ccccc2c2nnc(SCC(=O)NC3=NN=C(c4ccccc4)CS3)nc21	2.9µM	?	?	–
COc1cc(-c2nnc(SCC(=O)NCc3ccccc3Cl)o2)cc(OC)c1OC	·	·	–	·
CCCCCCCCCCCCCC[n+]1ccc(C)cc1	0.85µM	0.85µM	·	·
Cc1ccc(CNC(=O)c2oc3ccc(S(=O)(=O)N4CCCC(C)C4)cc3c2C)cc1 (centres undefined)	·	·	–	·
COc1ccc(S(=O)(=O)N2CCCCC2)cc1NC(=O)Cc1c[nH]c2ccccc12	?	8.3µM	–	?
CC1(C)Cc2c(C#N)c(N3CCOCC3)nc(Cc3ccccc3)c2CO1	?	·	–	?
Cc1ccc(C)c(OCC(O)CN2CCC(CN3C(=O)c4cccc5cccc(c45)C3=O)CC2)c1 (centres undefined)	–	–	–	?
CC1CCn2c(nc3cc(C(=O)NCc4ccc(OC(C)C)cc4)ccc32)C1 (centres undefined)	·	·	–	·
CCn1cc(C(=O)O)c(=O)c2cc(F)c(N3CCNCC3)cc21	?	1.6µM	·	–[8.37 µM]
CC(C)c1ccc(NC(=O)C(C)N(c2ccccc2)S(C)(=O)=O)cc1 (centres undefined)	·	·	–	·
Cc1ccc2c(CC(=O)Nc3c(C(=O)Nc4cccc(Cl)c4)oc4ccccc34)coc2c1C	·	·	–	·
CCCCCn1c(=O)[nH]c2cc(C(=O)N3CCN(c4ccc(OC)cc4)CC3)ccc2c1=O	·	·	–	·
O=C1C(Cl)=C(N2CCCC2)C(=O)N1c1ccccc1F	–	2.6µM	–	–
CCCCCC(=O)N1CCN(CCN=CC2=C(O)CC(c3ccc(OC)c(OC)c3)CC2=O)CC1 (centres undefined)	–	·	–	–
CCN(CC)C(=O)CSc1nc(-c2ccccc2F)nc2c1Cc1c(CO)cnc(C)c1O2	·	·	–	·
Cc1ccc2nc(N3CCC(C(=O)N4CCC5(CC4)OCCO5)CC3)sc2c1	–	–	–	?
O=C(Nc1ccc(Cl)c(S(=O)(=O)N2CCCCC2)c1)c1cccnc1	12µM	?	–	14µM
COc1ccc(CNC(=O)C2CCN(S(=O)(=O)c3c(C)noc3/C=C/c3cccs3)CC2)cc1	·	·	–	·
COC(=O)c1sc(N2C(=O)c3oc4ccc(C)cc4c(=O)c3C2c2ccc(O)c(OC)c2)nc1C (centres undefined)	·	·	–	·
CC(C)Sc1cc(N2CCOCC2)nc(-c2ccccc2)n1	?	?	?	12.6µM
CN(Cc1ccc(Cl)c(Cl)c1)C(c1cc2ccccc2o1)c1nnnn1C(C)(C)C (centres undefined)	·	·	-78	·
O=C(NCCC1=CCCCC1)C1CCN(S(=O)(=O)c2ccccc2)CC1	–	–	–	–
SMILES	Pf growth 48h	Pf growth 96h	HCMV antiviral	HCV inhibitor
COc1ccc(C2c3[nH]c4ccccc4c3C[C@H]3C(=O)N(C)CC(=O)N23)cc1OC (some centres undefined)	?	?	–	–
CCOc1cc(CNc2ccc(N3CCCC3)cc2)cc(Cl)c1OC	2.9µM	5.2µM	–	–
Cc1ccc(S(=O)(=O)Cc2ccc(C(=O)N3CCCCCC3)o2)cc1	·	–	-62.9	–
O=C(CN1CCOCC1)N1CCN(S(=O)(=O)c2ccccc2)C1c1ccccc1 (centres undefined)	–	?	–	–
COc1ccc(NC(=O)c2sc3nc4c(cc3c2N)N2CCC4CC2)cc1OC	·	·	–	·
COc1ccccc1-n1ccnc1SCC(=O)NCc1ccco1	?	10µM	–	–
Cc1ccc(C2Nc3ccccc3C(=O)N2Cc2ccco2)cc1 (centres undefined)	?	15µM	–	–
Cc1ccc(C2=NN(C(=O)CCC(=O)O)C(c3cccs3)C2)cc1 (centres undefined)	–	?	–	–
O=C(CN1C(=O)C(c2ccccc2)Oc2cccnc21)NCc1ccccc1F (centres undefined)	?	9.3µM	–	?
O=C1CN(C(=O)COc2ccc(Br)cc2F)c2ccccc2N1	5.86µM	8.28µM	–	–
NCCc1nnc(SCc2c(Cl)cccc2Cl)o1	–	–	–	–
CCN(CC)c1nc2ccccc2nc1C(=O)Nc1cccc(C(C)=O)c1	·	·	–	·
Cc1cc(C)cc(-n2ccn(CC(=O)Nc3ccccc3C(F)(F)F)c(=O)c2=O)c1	·	·	–	·
Cc1cccc(N2CCN(C(=O)c3ccc(NC(=O)CC4SC(N5CCCC5)=NC4=O)cc3)CC2)c1C (centres undefined)	·	·	–	–
CCOP(=O)(OCC)C(Nc1cccc(C(F)(F)F)c1)c1ccc(C)cc1 (centres undefined)	10.4µM	?	–	–
Cc1cc(NCCc2ccccc2F)n2ncnc2n1	–	–	–	–
Fc1ccc(-c2nccc3[nH]nc(-c4ccccc4)c23)cc1	·	·	–	·
O=C(CCCn1c(=S)[nH]c2ccccc2c1=O)NC1CCCC1	–	0.52µM	–	–
CCc1nc(N)c(C#N)c(-c2ccccc2OC)c1C	–	–	–	–
N#Cc1cnc(Sc2ccccc2)nc1	?	0.033µM	–	–
COc1ccc(/C=C/C(=O)NCCSCc2ccco2)cc1	–	9.3µM	–	–
O=C(NC1(C(F)(F)F)N=C(c2ccccc2)N(Cc2ccccc2)C1=O)c1ccc(F)cc1 (centres undefined)	·	·	–	·
Cc1cccc(NC(=O)CN2C(=O)C3(SCC(=O)N3c3ccccc3)c3ccccc32)c1 (centres undefined)	·	·	–	·
O=C(c1ccc([N+](=O)[O-])s1)N1CCN(c2cccc(Cl)c2)CC1	?	12µM	?	?
Cn1nnnc1SCc1nc2scc(-c3ccc(Cl)cc3)c2c(=O)[nH]1	–	–	-70	?
COc1ccccc1-n1c(SCC(=O)O)nnc1-c1ccc(S(=O)(=O)N2CCCCC2)cc1	–	12µM	–	–
CCN(CC)CCNc1ccc(CO)c2oc3ccccc3c(=O)c12	·	·	-89	·
CCOc1cc(-c2noc(N)c2C(=O)OC)cc(OCC)c1OCC	–	12µM	–	?
O=C(NNC(=S)NC(=O)c1ccccc1)c1cccnc1	?	?	–	–
CCOc1ccccc1NC(=O)C1CCN(S(=O)(=O)c2ccccc2)CC1	·	·	–	·

Source: PubChem BioAssay (National Center for Advancing Translational Sciences (NCATS))
